Pf Dd2 inh: inhibitors of Plasmodium falciparum Dd2 growth | P. falciparum Dd2 growth, SYBR Green, 72 h | Potency, µM (doses to about 28.9 µM), usual class: inhibitors | 4.3% of 120,000 active | AID 1347417; active = well fitted inhibition curve with a large enough effect; note: nearly all actives have a fitted effect of over 65% in size
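Infected erythrocytes (Dd2, 0.3% parasitemia, 2.5% hematocrit final) are added to compound in RPMI-1640/Albumax II medium, grown 72 h at 37C in low oxygen, then lysed with saponin/Triton-X containing SYBR Green and read by fluorescence.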
A number is an active result; ! = a repeat was not active; [ ] = another dose, or the depositor's remark. This excerpt belongs to a sample that is enriched for hits.

What do the screens show for `Cc1ccc(C)c(NC(=O)CSc2nccn2-c2cccc(C)c2C)c1`?
Pf Dd2 inh: 3.55µM

What do the screens show for `COc1cc(Cl)ccc1C(=O)N1CCC2(CC1)NC(=O)N(c1ccccc1)N2`?
Pf Dd2 inh: inactive

How did Cc1cc(=O)n(CC(=O)Nc2cccc(F)c2)c(-c2ccccc2)n1 do in these assays?
Pf Dd2 inh: inactive

How did COc1cc2[nH]c(=O)n(CCCC(=O)N3CCN(c4cccc(C(F)(F)F)c4)CC3)c(=O)c2cc1OC do in these assays?
Pf Dd2 inh: inactive

Results for NC(=O)C1CCN(c2cc(-c3noc([C@@H]4CCCN4Cc4ccccc4F)n3)ccn2)CC1 ?
Pf Dd2 inh: inactive

What do the screens show for `O=C(NCc1ccccc1)c1ccc2c(c1)n(Cc1ccc(F)cc1)c(=O)c1ccnn12`?
Pf Dd2 inh: inactive

How did Cc1ccc(C(=O)NCC(=O)N2CCN(c3ccccn3)CC2)cc1 do in these assays?
Pf Dd2 inh: inactive

How did Cc1ccc(NC(=O)c2ccc3c(c2)N(C)C2CCCN2C3=O)cc1F (stereo not given) do in these assays?
Pf Dd2 inh: inactive

What do the screens show for `COc1ccc(-c2nnc(C[C@@H]3C[C@@H](C(C)C)[C@H](CN(C)CCC#N)C=C3C)o2)cc1`?
Pf Dd2 inh: 7.9µM

Results for Cc1noc(C)c1C(=O)N1Cc2ccccc2CC2(CCCN(CC3CCNCC3)C2)C1 (stereo not given) ?
Pf Dd2 inh: inactive

What do the screens show for `O=C1CCCCC(C(=O)NCCc2ccccc2)N1` (stereo not given)?
Pf Dd2 inh: inactive

Results for O=C(NCc1ccccc1)c1ccc(CSc2nc3cccnc3n2Cc2ccccc2F)cc1 ?
Pf Dd2 inh: inactive

What do the screens show for `O=C1Nc2cc(Cl)ccc2C(=O)N2C[C@H](O)C[C@@H]12`?
Pf Dd2 inh: inactive

Results for CCN1c2cc(C(=O)Nc3ccc(Cl)c(Cl)c3)ccc2C(=O)N2CCCCC21 (stereo not given) ?
Pf Dd2 inh: inactive

What do the screens show for `CC(C)N[C@@H]1CC[C@@H]1NC(=O)c1ccccc1OC(F)(F)C(F)F`?
Pf Dd2 inh: 7.9µM

How did c1ccc2c(-c3nc4ccncc4[nH]3)c[nH]c2c1 do in these assays?
Pf Dd2 inh: 13µM!

How did O=C(Nc1cccc(Cl)c1)N1CCCCC1c1noc(COCC2CC2)n1 (stereo not given) do in these assays?
Pf Dd2 inh: inactive

How did CN(C)C(=O)N1CCC2(C1)C(=O)N(CCc1ccccc1)c1ccccc12 (stereo not given) do in these assays?
Pf Dd2 inh: inactive

Results for O=C(NCCSc1c(-c2ccccc2)[nH]c2ccccc12)c1ccc(S(=O)(=O)N2CCOCC2)cc1 ?
Pf Dd2 inh: 10µM

Results for c1cncc(CN2CCC(C3CCN(Cc4ccc[nH]4)C3)CC2)c1 (stereo not given) ?
Pf Dd2 inh: inactive

What do the screens show for `CCc1ccc(S(=O)(=O)c2nnn3c2nc(N2CCC(C(N)=O)CC2)c2cc(Cl)ccc23)cc1`?
Pf Dd2 inh: inactive

How did O=C(N1CCC2(CCNCC2)CC1)C1(S(=O)(=O)c2ccccc2)CC1 do in these assays?
Pf Dd2 inh: inactive

How did CCO[C@H]1CN(Cc2cnc(-c3ccccc3C)s2)C[C@@H]1O do in these assays?
Pf Dd2 inh: inactive

Results for Cn1cc(CN2CCNc3cc(Nc4ccccc4)ncc3C2)cn1 ?
Pf Dd2 inh: inactive

What do the screens show for `Cc1cccc(C(=O)N2CC(Oc3ccc(-c4nc(-c5ccccc5)no4)cc3)C2)c1`?
Pf Dd2 inh: inactive[5.79 µM]

Results for Cc1oc(C(O)c2cncnc2)nc1C(=O)Nc1cccc([S+](C)(=O)[O-])c1 (stereo not given) ?
Pf Dd2 inh: inactive

What do the screens show for `Cc1ccc(C)c(Cn2ccn3nc(-c4ccccc4)c(CO)c3c2=O)c1`?
Pf Dd2 inh: inactive

How did COCC1CN(C2CCC2)CC12CCN(C(=O)C(C)C)CC2 (stereo not given) do in these assays?
Pf Dd2 inh: inactive

How did COc1ccc(CN2CCC3(CC2)Cc2ccccc2CNC3=O)cc1 do in these assays?
Pf Dd2 inh: inactive

How did CN(C)C(=O)CN1C(=O)CO[C@H](c2ccc(NS(=O)(=O)Cc3ccccc3)cc2)[C@H]1CO do in these assays?
Pf Dd2 inh: inactive

Results for CC(C)(C)C1CCc2nc(NC(=O)Cc3ccc(Cl)cc3)sc2C1 (stereo not given) ?
Pf Dd2 inh: 10µM

How did CCOc1ccc(CN2CCN(C3CCN(C(C)C)CC3)CC2CCO)cc1 (stereo not given) do in these assays?
Pf Dd2 inh: inactive

Results for Cc1cc(C)cc(C(=O)Nc2cccc(-c3nnc4n3CCCC4)c2)c1 ?
Pf Dd2 inh: 3.16µM

Results for CCCN(C(=O)c1cn(CC(C)C)c(=O)c2cc(OC)c(OC)cc12)c1cccc(C)c1 ?
Pf Dd2 inh: inactive

What do the screens show for `CCN1c2cc(C(=O)Nc3ccc(OC(F)(F)F)cc3)ccc2C(=O)N2CCCCC21` (stereo not given)?
Pf Dd2 inh: 1.78µM

How did CC(C)(C)OC(=O)N1CCC(c2c(C(=O)NCc3cccs3)cnn2-c2ccc(F)cc2F)CC1 do in these assays?
Pf Dd2 inh: 4µM

What do the screens show for `CC1=C[C@@H](CNC(=O)c2cccnc2)[C@H](C(C)C)C[C@H]1CC(=O)NCc1ccccn1`?
Pf Dd2 inh: inactive

What do the screens show for `Cc1ccccc1S(=O)(=O)N1CCC(CCC(=O)N(C)Cc2cccnc2)CC1`?
Pf Dd2 inh: inactive

How did O=C1Nc2ccc(-c3ccsc3)cc2C(=O)N2CCN(C(=O)CO)C[C@H]12 do in these assays?
Pf Dd2 inh: inactive

What do the screens show for `CN(C)Cc1ccc(-c2cc(-c3cn[nH]c3)c3cncn3c2)cc1`?
Pf Dd2 inh: inactive

How did COc1cccc(OCc2nc(C(=O)N3CCC4(CC3)CNC(=O)O4)co2)c1 do in these assays?
Pf Dd2 inh: inactive

What do the screens show for `CCOc1ccc(C2CC(=O)c3c([nH]c(C(=O)OC4CCC(C)CC4)c3C)C2)cc1` (stereo not given)?
Pf Dd2 inh: inactive

How did COc1ccc(Cn2c(C3CCN(C(=O)c4ccc(F)cc4)CC3)n[nH]c2=O)cc1 do in these assays?
Pf Dd2 inh: inactive

What do the screens show for `COc1ccc(-n2nc(C(=O)N3CCCCC3C)c3c4ccccc4n(C)c3c2=O)cc1Cl` (stereo not given)?
Pf Dd2 inh: inactive

What do the screens show for `c1ccc(C(CCn2cncn2)n2ccnc2-c2cc3n(n2)CCNC3)cc1` (stereo not given)?
Pf Dd2 inh: inactive

How did COCCn1c(=N)c(C(=O)NC2CCCC2)cc2c(=O)n3cc(C)ccc3nc21 do in these assays?
Pf Dd2 inh: inactive

How did Cc1ccc(-n2nc(CC(N)=O)nc2CCn2ccc(=O)[nH]c2=O)c(C)c1 do in these assays?
Pf Dd2 inh: inactive

What do the screens show for `COCCOC1CCOC2(CCN(C(=O)C3(c4ccccc4)CC3)CC2)C1` (stereo not given)?
Pf Dd2 inh: inactive

Results for Cc1nnc(CN2CCC(N3CCCC(C(=O)NCCc4ccccc4)C3)CC2)o1 (stereo not given) ?
Pf Dd2 inh: inactive

Results for COc1ccc(CN2CCOC[C@H]2c2ncc(-c3ccc(S(C)(=O)=O)cc3)[nH]2)cc1 ?
Pf Dd2 inh: inactive

How did CCOC(=O)N1CCc2c(sc3c2c(=O)n(Cc2ccccc2)c(=O)n3Cc2ccc(C)cc2)C1 do in these assays?
Pf Dd2 inh: 2.51µM

How did CCOC(=O)C1=C(C)N=C2SC=C(CC(=O)N3CCC(C)CC3)N2C1c1cccc(OC)c1 (stereo not given) do in these assays?
Pf Dd2 inh: inactive

Results for COCc1nc(C2CCCN(C(=O)c3ccccc3F)C2)no1 (stereo not given) ?
Pf Dd2 inh: inactive

Results for Cc1cnc(C(=O)N2CCOc3ccc(CN4CCCCCC4)cc3C2)cn1 ?
Pf Dd2 inh: inactive

How did c1cncc(-c2nc3ccncc3[nH]2)c1 do in these assays?
Pf Dd2 inh: inactive

Assay outcomes deposited in PubChem BioAssay by National Center for Advancing Translational Sciences (NCATS).
